We go through nine compounds from PubChem BioAssay (NCATS).

Inconclusive results are not listed. Active and inactive are the calls of the source. Calls follow the shape of the dose curve; as a rule, active = well fitted curve in the direction sought with a large enough effect; inconclusive = small, poorly fitted or top-dose-only effect, or another doubt; inactive = no such curve, though single readings can be large; an effect the other way counts as inactive or inconclusive.

Test [1] in a line: NS1 protein of Zika virus - qHTS assay to identify small molecule inhibitors in human HEK 293 cells (AID 1347053). Also: series mostly up to about 46 µM; nearly all actives have a fitted effect of over 55% in size. In short, it runs like this: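 HEK 293; 20 h pre-culture, 37 C/5% CO2; cpd 1 h pre-infection; ZIKV MR766, MOI = 0.5, 24 h, 37 C; TR-FRET NS1 readout (two anti-NS1 Abs); norm. to no-virus vs infected.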
(Quantitative high-throughput screening tests each substance at several concentrations.)

A short description of test [2]: qHTS of pediatric cancer cell lines to identify multiple opportunities for drug repurposing: Primary screen for TC32 cells (AID 1347089). Also: nearly all actives have a fitted effect of over 60% in size. The gist of the method:
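Luminescent CellTiter-Glo read-out of metabolically active TC32 cells after 48 h compound exposure. Primary: MIPE 11-point, 0.78 nM–46 µM; NPC 8-point, 0.59 nM–46 µM. Confirmatory: 11-point dilutions.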

A short description of test [3]: qHTS of pediatric cancer cell lines to identify multiple opportunities for drug repurposing: Primary screen for DAOY cells (AID 1347090). Also: series mostly up to about 46 µM; nearly all actives have a fitted effect of over 55% in size. In short, it runs like this: (§1)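 Eight- or eleven-point concentration series, 48 h treatment at 37 degrees C in growth media; readout CellTiter-Glo luminescence. Potency and efficacy were taken from the concentration-response curves.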

Test [4] is described as follows: qHTS of pediatric cancer cell lines to identify multiple opportunities for drug repurposing: Primary screen for SJ-GBM2 cells (AID 1347091). Also: potency is read from the fitted curve at half-maximal effect. In short, it runs like this: as §1
The nature of test [5]: qHTS of pediatric cancer cell lines to identify multiple opportunities for drug repurposing: Primary screen for A673 cells (AID 1347092). Also: nearly all actives have a fitted effect of over 45% in size. The gist of the method: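 A673 cells (500-1,000 cells/well in growth media) were pre-incubated 5 h at 37 degrees C, then exposed to compounds for 48 h. Viability was read as CellTiter-Glo luminescence; concentration-response curves came directly from the primary screen.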

Test [6] can be described thus: qHTS of pediatric cancer cell lines to identify multiple opportunities for drug repurposing: Primary screen for BT-37 cells (AID 1347094). Also: potency is read from the fitted curve at half-maximal effect. The gist of the method: (§2)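 Cells plated at 500-1,000/well in growth medium, compounds added after 5 h. MIPE tested at 11 points (from 0.78 nM), NPC at 8 points (from 0.59 nM). CellTiter-Glo luminescence after 48 h; concentration-response curves from primary screen.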

The nature of test [7]: qHTS of pediatric cancer cell lines to identify multiple opportunities for drug repurposing: Primary screen for NB-EBc1 cells (AID 1347095). In short, it runs like this: as §2
Test [8] in a line: qHTS of pediatric cancer cell lines to identify multiple opportunities for drug repurposing: Primary screen for U-2 OS cells (AID 1347096). Also: nearly all actives have a fitted effect of over 50% in size. In short, it runs like this:
(§3)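 Cells (500-1,000/well) in growth media were settled 5 h at 37 degrees C, then given compounds for 48 h. Viability was read as CellTiter-Glo luminescence. Primary runs used MIPE at 11 points (0.78 nM-46 µM) and NPC at 8 points (0.59 nM-46 µM); follow-ups used 11 points.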

Test [9] is described as follows: qHTS of pediatric cancer cell lines to identify multiple opportunities for drug repurposing: Primary screen for Saos-2 cells (AID 1347097). Also: nearly all actives have a fitted effect of over 40% in size. In short, it runs like this:
as §2

Test [10] can be described thus: qHTS of pediatric cancer cell lines to identify multiple opportunities for drug repurposing: Primary screen for SK-N-SH cells (AID 1347098).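 Also: DMSO served as neutral control and bortezomib at 2.3 µM as positive control; nearly all actives have a fitted effect of over 65% in size.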 The gist of the method:
(§4)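 Cells (500-1,000/well) rested 5 h, then received compounds for 48 h; metabolically active cells were measured by CellTiter-Glo luminescence. Final concentrations spanned up to 46 µM (MIPE, 11-point) or 0.59 nM-46 µM (NPC, 8-point) in primary screens, 11-point in follow-ups.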

Test [11] is described as follows: qHTS of pediatric cancer cell lines to identify multiple opportunities for drug repurposing: Primary screen for NB1643 cells (AID 1347099). Also: nearly all actives have a fitted effect of over 50% in size. The gist of the method:
as §2

A short description of test [12]: qHTS of pediatric cancer cell lines to identify multiple opportunities for drug repurposing: Primary screen for LAN-5 cells (AID 1347100). The gist of the method: as §3
The nature of test [13]: qHTS of pediatric cancer cell lines to identify multiple opportunities for drug repurposing: Primary screen for BT-12 cells (AID 1347101). Also: nearly all actives have a fitted effect of over 25% in size. The gist of the method:
as §4

A short description of test [14]: qHTS of pediatric cancer cell lines to identify multiple opportunities for drug repurposing: Primary screen for Rh18 cells (AID 1347102). Also: nearly all actives have a fitted effect of over 65% in size. The gist of the method:
as §3

A short description of test [15]: qHTS of pediatric cancer cell lines to identify multiple opportunities for drug repurposing: Primary screen for OHS-50 cells (AID 1347103). Also: nearly all actives have a fitted effect of over 40% in size. In short, it runs like this:
as §4

Test [16] is described as follows: qHTS of pediatric cancer cell lines to identify multiple opportunities for drug repurposing: Primary screen for SK-N-MC cells (AID 1347093). Also: series mostly up to about 46 µM. In short, it runs like this: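 Metabolically active cells were quantified by ATP-dependent luminescence (CellTiter-Glo, 15 min at room temperature) following 48 h treatment. Cells had been plated at 500-1,000 per well and settled for 5 h beforehand.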

Test [17] is described as follows: qHTS of pediatric cancer cell lines to identify multiple opportunities for drug repurposing: Primary screen for RD cells (AID 1347104). Also: nearly all actives have a fitted effect of over 55% in size. In short, it runs like this: as §2

Consider `OC[C@H]1O[C@H](O[C@]2(CCl)O[C@H](CCl)[C@@H](O)[C@@H]2O)[C@H](O)[C@@H](O)[C@H]1Cl`, for which the Potency entry in test [1], in test [2], in [3], in test [4], in test [5] and in [6] was “inactive” throughout. Further, the Potency entry in [7], in test [8], in [9], in [10], in [11] and in test [12] was “inactive” in each case. Besides, the Potency entry in test [13], in test [14] and in test [15] was “inactive” in each case.

Turning to `OC(CCN1CCCCC1)(c1ccccc1)c1ccccc1`, the Potency result in test [1], in test [2], in test [3], in test [4], in test [5] and in [16] was “inactive” in each case. Moreover, the Potency entry in test [6], in [8], in test [9], in test [10], in test [11] and in test [13] was “inactive” in each case. Besides, the Potency result in test [14] and in [17] was “inactive” each time.

In the case of `CCCCC1=NC2(CCCC2)C(=O)N1Cc1ccc(-c2ccccc2-c2nn[nH]n2)cc1`, the Potency result in test [1], in test [2], in test [3], in [4], in test [5] and in [6] was “inactive” throughout. Also, the Potency result in test [7], in [8], in test [9], in [10], in test [11] and in test [12] was “inactive” each time. Moreover, the Potency result in test [13], in test [14], in test [15] and in [17] was “inactive” in each case.

For the compound `O=C(CCCN1CCC(O)(c2ccc(Br)cc2)CC1)c1ccc(F)cc1`, the Potency result in test [1], in test [2], in test [3], in test [5], in test [16] and in test [8] was “inactive” each time. Also, the Potency result in test [9], in test [10], in [12], in test [13] and in [17] was “inactive” each time. Besides, the Potency in test [4] was 21.1 µM (active); in test [6], 0.001 µM (active).

In the case of `O=C(Nc1ccc(Cl)c(Cl)c1)C1CC1`, the Potency result in [1], in test [2], in [3], in [4], in test [5] and in test [6] was “inactive” each time. Also, the Potency result in test [7], in [9], in test [10], in [11], in test [12] and in test [14] was “inactive” each time. The Potency entry in test [17] was “inactive”.

`CN=C(NC#N)Nc1ccc(C2=NNC(=O)CC2C)cc1` (stereo not given): the Potency entry in test [1], in test [2], in [3], in [4], in test [5] and in test [6] was “inactive” throughout. Besides, the Potency entry in [7], in test [8], in [9], in test [10], in [11] and in [12] was “inactive” in each case. Further, the Potency result in test [13], in [14], in [15] and in test [17] was “inactive” each time.

`N[C@@H](CCC(=O)N[C@@H](CS)C(=O)NCC(=O)O)C(=O)O`: the Potency result in test [1], in [2], in test [3], in [4], in [5] and in [6] was “inactive” in each case. The Potency result in test [7], in [8], in [9], in test [10], in [11] and in test [12] was “inactive” each time. The Potency entry in test [13], in test [14], in test [15] and in test [17] was “inactive” throughout.

On to `CCCCCC=CCC=CCCCCCCCC(=O)OCC`, for which the Potency result in [1], in [2], in test [3], in [4], in test [6] and in test [8] was “inactive” in each case. The Potency result in test [12], in test [13], in test [14], in test [15] and in [17] was “inactive” in each case.

As for `CCOC(=O)COc1ccc2c(C)c(CCN(CC)CC)c(=O)oc2c1Cl`, the Potency entry in test [1], in test [2], in test [3], in test [5], in test [16] and in test [6] was “inactive” in each case. Also, the Potency result in [7], in test [8], in test [9], in [10], in test [11] and in [12] was “inactive” each time. Besides, the Potency result in test [13], in test [14], in [15] and in test [17] was “inactive” each time.
